Laboratory results: PubChem BioAssay (NCI)
“And” between values parts separate entries of the source, which are not always exact repeats. Equal values may be shown once. The panel holds about 83,000 compounds, 20% with a hit somewhere; the sample as a whole holds those more often.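 Values shown are percent growth following 48 h exposure of cells in 96-well plates to a single concentration of compound; below 10 was considered active.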

What was measured:
Assay in all cases: NCI-60 one-dose screen, 48 h (100 = growth as untreated, 0 = no growth, -100 = all killed)
Conditions in all cases: 10 µM unless noted
NCI-H226 lung = tested on: NCI-H226 lung
NCI-H322M lung = tested on: NCI-H322M lung
HOP-62 NSCLC = tested on: HOP-62 NSCLC
NCI-H460 lung = tested on: NCI-H460 lung
HOP-92 NSCLC = tested on: HOP-92 NSCLC
NCI-H522 lung = tested on: NCI-H522 lung
A549/ATCC NSCLC = tested on: A549/ATCC NSCLC
786-0 renal = tested on: 786-0 renal
COLO 205 colon = tested on: COLO 205 colon
DU-145 prostate = tested on: DU-145 prostate
K-562 leukemia = tested on: K-562 leukemia
MALME-3M melanoma = tested on: MALME-3M melanoma
MDA-MB-231 breast = tested on: MDA-MB-231 breast
RXF 393 renal = tested on: RXF 393 renal
SF-268 CNS = tested on: SF-268 CNS
SF-295 CNS = tested on: SF-295 CNS
SF-539 CNS = tested on: SF-539 CNS
UACC-257 melanoma = tested on: UACC-257 melanoma
M14 melanoma = tested on: M14 melanoma

Measured: growth

Cc1ccc2nc3c(nc2c1)-c1cccc2cccc-3c12
inactive: NCI-H226 lung 86.3% | NCI-H322M lung 74.6% | HOP-62 NSCLC 101% | NCI-H460 lung 72.4% | HOP-92 NSCLC 89.8% | NCI-H522 lung 66.4% | A549/ATCC NSCLC 74.4% | 786-0 renal 105% | COLO 205 colon 70.2% | DU-145 prostate 86.4% | K-562 leukemia 97.5% | MALME-3M melanoma 124% | MDA-MB-231 breast 75.8% | RXF 393 renal 85.2% | SF-268 CNS 89.2% | SF-295 CNS 102% | SF-539 CNS 85.4% | UACC-257 melanoma 106% | M14 melanoma 102%

O=C(O)c1cc(C(=O)O)cc([N+](=O)[O-])c1
inactive: NCI-H226 lung 102% | NCI-H322M lung 105% | NCI-H460 lung 110% | HOP-92 NSCLC 111% | NCI-H522 lung 94.3% | 786-0 renal 101% | COLO 205 colon 110% | DU-145 prostate 116% | MALME-3M melanoma 95.2% | MDA-MB-231 breast 105% | RXF 393 renal 123% | SF-268 CNS 111% | SF-295 CNS 93.4% | SF-539 CNS 100% | UACC-257 melanoma 103% | M14 melanoma 99.8%

CC1(C)C2CCC1(CS(=O)(=O)O)C(=O)C2 (stereo not drawn)
inactive: HOP-62 NSCLC 101%

N=C1N=C(N)CS1
inactive: NCI-H226 lung 96.9% | HOP-62 NSCLC 107% | NCI-H460 lung 103% | HOP-92 NSCLC 99.5% | NCI-H522 lung 103% | 786-0 renal 103% | COLO 205 colon 113% | DU-145 prostate 115% | K-562 leukemia 105% | MALME-3M melanoma 114% | MDA-MB-231 breast 115% | RXF 393 renal 99.4% | SF-268 CNS 107% | SF-295 CNS 96.5% | SF-539 CNS 110% | UACC-257 melanoma 106% | M14 melanoma 108%

O=C1c2c(O)cc(O)cc2OC(c2ccc(O)c(O)c2)C1O (stereo not drawn)
inactive: NCI-H226 lung 109% | NCI-H322M lung 126% | HOP-62 NSCLC 110% | NCI-H460 lung 107% | HOP-92 NSCLC 108% | A549/ATCC NSCLC 105% | COLO 205 colon 119% | DU-145 prostate 132% | K-562 leukemia 104% | MALME-3M melanoma 118% | MDA-MB-231 breast 106% | RXF 393 renal 124% | SF-268 CNS 111% | SF-295 CNS 119% | SF-539 CNS 107% | UACC-257 melanoma 107%

NC(=S)NS(=O)(=O)c1ccc(N)cc1
inactive: NCI-H226 lung 96% | NCI-H460 lung 109% | HOP-92 NSCLC 103% | NCI-H522 lung 102% | A549/ATCC NSCLC 101% | 786-0 renal 105% | COLO 205 colon 108% | DU-145 prostate 125% | K-562 leukemia 103% | MALME-3M melanoma 96.6% | MDA-MB-231 breast 117% | RXF 393 renal 101% | SF-268 CNS 107% | SF-295 CNS 94.7% | SF-539 CNS 98.7% | UACC-257 melanoma 101% | M14 melanoma 106%

OC(CSc1ccccc1)CN1CCN(c2cccc(Cl)c2)CC1 (stereo not drawn)
inactive: NCI-H226 lung 91.4% and 89.5% | NCI-H322M lung 108% and 102% | NCI-H460 lung 114% and 109% | HOP-92 NSCLC 82% and 83.2% | NCI-H522 lung 104% and 83.7% | A549/ATCC NSCLC 101% and 98.4% | 786-0 renal 94.8% and 105% | COLO 205 colon 105% and 99.9% | DU-145 prostate 116% and 105% | K-562 leukemia 84% and 97% | MDA-MB-231 breast 96.6% and 96.3% | RXF 393 renal 106% and 93.8% | SF-268 CNS 100% and 99.1% | SF-295 CNS 110% and 105% | SF-539 CNS 113% and 105% | UACC-257 melanoma 93.6% and 95% | M14 melanoma 100% and 93.8%
